Screening results as filed in PubChem.
A selection: hits, their analogues and other compounds. The true share with any hit is near 8.7%.
PostGolgi yeast = phenotypic screen on post-Golgi transport, primary screen; post-Golgi transport phenotypic cell assay; inhibition, % at 10 µM; actives 0.9% (n = 98,000);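 note: yeast cells grown in 1536-well plates; yeast grown about 18 h at 30C before absorbance read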
Cav32 inh = Cav3.2 calcium influx blockers – cell-based, Fluo-4 calcium fluorescence, FDSS, MLSMR library, primary screen; Voltage-dependent T-type calcium channel subunit alpha-1H (Homo sapiens), O95180; B-score at 10 µM; Cav3.2-expressing cells; hits give low values; actives 4% (n = 100,000);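 active = single-dose well whose peak fluorescence ratio is a statistical outlier from its plate by either plate-standardised score or position-corrected B-score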
Smad3 FoxH1 inh = Smad3/FoxH1 peptide binding inhibitors, primary screen, biochemical, TR-FRET | Mothers against decapentaplegic homolog 3 (Homo sapiens), P84022 | TR-FRET Smad3/Dy647-FoxH1 peptide binding, europium anti-His | inhibition, % at 25 µM | actives 0.29% (n = 88,000) | AID 630, 2007;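 active = compounds that reduce the energy-transfer binding signal between the protein and its labelled peptide by more than half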
Target sequence (P84022 whole entry, looked up): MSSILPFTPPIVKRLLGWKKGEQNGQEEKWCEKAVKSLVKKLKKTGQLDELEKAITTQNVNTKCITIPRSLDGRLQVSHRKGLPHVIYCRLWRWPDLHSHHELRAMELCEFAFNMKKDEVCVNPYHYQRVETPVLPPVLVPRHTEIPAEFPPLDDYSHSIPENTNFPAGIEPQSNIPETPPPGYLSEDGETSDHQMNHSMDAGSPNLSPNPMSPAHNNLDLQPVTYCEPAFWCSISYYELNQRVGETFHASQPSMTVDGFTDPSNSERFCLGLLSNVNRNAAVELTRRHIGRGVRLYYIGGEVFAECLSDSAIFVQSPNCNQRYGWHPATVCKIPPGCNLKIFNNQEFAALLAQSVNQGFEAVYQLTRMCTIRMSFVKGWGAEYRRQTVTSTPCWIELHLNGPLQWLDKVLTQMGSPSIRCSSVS
PostGolgi ctrl = growth inhibition of yeast control strain, primary screen, counter-screen for post-Golgi transport modulator project. AID 738, 2007. inhibition, % at 10 µM. actives 5% (n = 98,000). efflux-deficient yeast background strain, growth absorbance A615, 16 h
TNAP act DEA = human TNAP enzyme activators, primary screen, biochemical, luminescent, intermediate phosphate acceptor level. Alkaline phosphatase, tissue-nonspecific isozyme (Homo sapiens), P05186. purified TNAP, CDP-star luminescence, 100 mM DEA, 30 min; hits give high values; scale: 0 levamisole-inhibited, 1 vehicle-only enzyme. activation factor at 20 µM. 64,000 tested, under 10 active;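 active = activation factor of at least 2 at 20 µM, relative to controls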
hDAT+cocaine = changed hDAT dopamine uptake under cocaine IC80, either direction, primary screen, cocaine antagonist project, cell-based, LLC-PK1 hDAT, [14C]-dopamine uptake, MLSMR. B-score at 10 µM. Sodium-dependent dopamine transporter (Homo sapiens), Q01959. LLC-PK1 hDAT cells, [14C]-dopamine uptake with cocaine IC80; actives deviate in either direction. actives 1.3% (n = 110,000);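 active = Z score or B-score, a plate-position-corrected score, falls beyond the plate's 99.7% confidence bounds, in either direction; inactive = both scores lie inside the 99.7% bounds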
Of the large screens only hits and unclear results are named; the others gave an inactive call. Cut-off read from the data, not from the text of the source, unless noted: active = inhibition above about 30%; inactive = the rest.

N#CC12CCCCC1CC1CCCCC1(C#N)N2Cc1ccccn1 (stereo not given)	none
Cc1c(Cl)cccc1NC(=O)c1nc(C)n(-c2cc(OC(C)C)c(Cl)cc2Cl)n1	Cav32 inh -12, PostGolgi ctrl 30 (no result: Smad3 FoxH1 inh, TNAP act DEA)
O=c1c2c(-c3cccs3)csc2ncn1/N=C/c1ccc(OC(F)F)cc1	none (no result: Smad3 FoxH1 inh, TNAP act DEA)
COC(=O)c1cc2c(-c3ccccc3)cc3ccccn3c-2c1C(=O)OC	PostGolgi ctrl 43 (no result: Smad3 FoxH1 inh, TNAP act DEA)
Cc1ncc(C[n+]2csc(CCOC(=O)CC3C4CC5CC(C4)CC3C5)c2C)c(N)n1 (stereo not given)	none (no result: Smad3 FoxH1 inh, TNAP act DEA)
COc1ccc(-n2c(COc3ccc(Cl)cc3)nnc2SCc2ccc(C#N)cc2)cc1	Cav32 inh -4.26 (no result: TNAP act DEA)
COc1ccc(C2(O)CCN(CC(=O)Nc3nccs3)CC2)c(OC)c1	Cav32 inh -4.7
O=S(=O)(c1ccccc1)c1cnc(-c2cccnc2)nc1-c1ccc(Cl)cc1Cl	none (no result: Cav32 inh, Smad3 FoxH1 inh, TNAP act DEA)
CC(=O)c1c(C)n(C)c2ccc(OC(=O)c3ccco3)cc12	none (no result: TNAP act DEA)
COc1cccc(C=Nc2cccnc2)c1O	hDAT+cocaine -6.95
CCc1nc(NCCN2CCOCC2)c(C#N)c2c1CCCC2	none
CC(=O)Nc1nnc(-c2ccc3c(c2)CCCC3)o1	none (no result: Cav32 inh)
COc1ccc(-n2c(Cc3cccs3)nnc2SCC(=O)Nc2ccc3c(c2)OCCO3)cc1	Cav32 inh -6.8
CCCCNc1cc(=O)oc2ccccc12	none (no result: TNAP act DEA)
COc1ccc(-c2ccnc3nc(Sc4ncc(C(F)(F)F)cc4Cl)nn23)cc1	PostGolgi ctrl 40 (no result: Smad3 FoxH1 inh, TNAP act DEA)
CCOC(=O)C1CCN(Cc2cnc(Oc3ccc(OC)cc3)s2)CC1	none (no result: Smad3 FoxH1 inh, TNAP act DEA)
COc1ccc(NC(=O)c2ccccn2)cc1	none (no result: Cav32 inh, Smad3 FoxH1 inh, TNAP act DEA)
CC(=O)Nc1ccc2c3c(cccc13)CC2	none (no result: PostGolgi yeast, Smad3 FoxH1 inh, PostGolgi ctrl, TNAP act DEA)
CCN1CCN(c2ccc(-n3c(C)nc4c(cnn4-c4ccccc4Cl)c3=O)cc2)CC1	none (no result: PostGolgi yeast, Cav32 inh, PostGolgi ctrl, hDAT+cocaine)
CC(C)OC(=O)c1c(N)n(CCCN2CCOCC2)c2nc3ccccc3nc12	none (no result: TNAP act DEA)
COC(=O)c1ccccc1NC(=O)c1cccc(NC(=O)c2ccc(Br)o2)c1C	Cav32 inh -5
Cc1ccc(-c2ccc3c(c2)S(=O)(=O)c2ccccc2C3=O)cc1	none (no result: PostGolgi yeast, Smad3 FoxH1 inh, PostGolgi ctrl, TNAP act DEA)
Cc1oc2c(cc(NS(=O)(=O)c3ccc4c5c(cccc35)C(=O)N4)c3ccccc32)c1C(=O)OC(C)C	none (no result: Cav32 inh, TNAP act DEA, hDAT+cocaine)
CC(=O)Nc1ccc(NS(=O)(=O)Cc2ccccc2)cc1	none
COc1ccc(-c2c3c(=O)n(C)c(=O)n(C)c3cn2C2CCCCC2)cc1	PostGolgi ctrl 41.1
Cc1ccc(Cn2cc(SCC(=O)Nc3nccs3)c3ccccc32)cc1	Cav32 inh -6 (no result: TNAP act DEA)
Cc1[nH]nc(-c2ccc(O)cc2O)c1Oc1ccccc1	Cav32 inh -4.5
CCCC(=O)Nc1nc(C)c(-c2csc(Nc3cc(OC)ccc3OC)n2)s1	none (no result: Smad3 FoxH1 inh, TNAP act DEA)
COc1cc(OC)c(NC(=O)CS(=O)(=O)Cc2nc(-c3ccc(C)cc3)oc2C)cc1Cl	Cav32 inh -4.9
O=C(O)C1CCC(=O)N1Cc1ccccc1Cl (stereo not given)	PostGolgi ctrl 30
O=C(NCC1CCCO1)c1ccc2c3n(nc2c1)-c1ccccc1CO3 (stereo not given)	none (no result: PostGolgi yeast, Smad3 FoxH1 inh, PostGolgi ctrl, TNAP act DEA)
CCn1c(=O)cc(NC2=NCC(C)CN2c2cccc(Cl)c2)n(C)c1=O (stereo not given)	none
Cn1c(=O)c2c(nc(NCc3ccc4c(c3)OCO4)n2Cc2ccc(F)cc2)n(C)c1=O	Cav32 inh -4.3
CCC(NC(=O)c1cccc(Cn2nc(C)c([N+](=O)[O-])c2C)c1)c1ccc(C(C)C)cc1 (stereo not given)	none (no result: Smad3 FoxH1 inh, TNAP act DEA)
Cc1cc(NC(=O)CSc2cn(CCNC(=O)c3ccccc3)c3ccccc23)no1	none
CC(C)OC(=O)c1c(NC(=O)Cn2cnc([N+](=O)[O-])n2)sc2c1CCCC2	none (no result: Smad3 FoxH1 inh, TNAP act DEA)
CCOC(=O)c1c(N)n[nH]c1-c1ccccc1	none (no result: TNAP act DEA)
O=C(Oc1nsnc1N1CCOCC1)N(c1ccccc1)c1ccccc1	PostGolgi ctrl 30
CCCCN(CCCC)S(=O)(=O)c1ccc(NC(=O)CN2CCOCC2)cc1	none (no result: TNAP act DEA)
COc1ccc(-c2cc(-c3ccc(OC)cc3)[nH]n2)cc1	PostGolgi ctrl 33
COc1ccc2c(c1)C(=NN)c1cc(OC)ccc1-2	none (no result: TNAP act DEA)
O=C(Nc1cccc(F)c1)c1ccc(S(=O)(=O)NCC2CCCO2)cc1 (stereo not given)	Cav32 inh -5.3
CC(=O)Nc1ccc(S(=O)(=O)N(C)CC(=O)OCC(=O)N2CCc3ccccc32)cc1	none (no result: Cav32 inh, Smad3 FoxH1 inh, TNAP act DEA, hDAT+cocaine)
Cc1cc2nn(-c3cccc4ccccc34)nc2cc1NC(=O)c1cccs1	Cav32 inh -4.26 (no result: TNAP act DEA)
CCOc1ccccc1-c1cc(C(=O)N/N=C/c2ccc3c(c2)OCO3)c2ccccc2n1	PostGolgi yeast 53, PostGolgi ctrl 92 (no result: Smad3 FoxH1 inh, TNAP act DEA)
CCc1ccc2[nH]c(=O)c(CN(Cc3ccc4c(c3)OCO4)C(=O)c3ccco3)cc2c1	Cav32 inh -3.3
CC(C)(C)c1nc(N2CCN(C(=O)c3ccco3)CC2)c2nnn(Cc3ccccc3)c2n1	Cav32 inh -7.2 (no result: TNAP act DEA)
Cc1cc(C)cc(C(=O)N2CC(=O)Nc3ccccc32)c1	hDAT+cocaine -3.3 (no result: TNAP act DEA)
CC1Cc2ccccc2N1c1nc(C2CC2)nc2c1nnn2Cc1ccccc1 (stereo not given)	none (no result: PostGolgi yeast, PostGolgi ctrl, TNAP act DEA)
CCCCP(=O)(CCCC)c1ccccc1C(=O)O	none (no result: Cav32 inh)
COc1ccc(CCNc2nc(N3CCCCC3)nc(N3CCCCC3)n2)cc1OC	Cav32 inh -6.7, PostGolgi ctrl 32
O=C(CSc1nc2c(cnn2-c2ccc(F)cc2)c(=O)[nH]1)N1CCOCC1	hDAT+cocaine -7.9
CC1CCC(NC(=O)CN2C(=O)C3CCCN3c3ncc(Cl)cc32)CC1 (stereo not given)	Cav32 inh -6.5 (no result: Smad3 FoxH1 inh)
N#CC1=C(N)C(C#N)(C#N)C(c2cccnc2)C2CC(c3ccccc3)CC=C12 (stereo not given)	PostGolgi yeast 71 (no result: TNAP act DEA)
N#CC1=C(N)Oc2c(oc(CO)cc2=O)C1c1ccsc1 (stereo not given)	none
CCc1nccn1S(=O)(=O)c1ccc(Br)cc1Br	none
CCc1nc(N2CCN(C(=O)c3ccco3)CC2)c2oc3ccccc3c2n1	hDAT+cocaine 2.8
CCOc1ccc(NC(=O)N(CCN2CCOCC2)Cc2ccc3c(c2)CCCN3CC)cc1	none
COc1ccc(NC(=O)CSc2nc3c(c(=O)n2-c2ccc(F)cc2)SCC3)cc1	none
O=C(c1ccccc1)c1cncc(Br)c1	hDAT+cocaine -8.1
CNc1nc2ccccc2n1/N=C/c1cccc(OC)c1OC	none (no result: TNAP act DEA)
